NOMO-1 viab = NOMO-1 AML cell viability reduction, primary screen, STK33 inhibitor project, CellTiter-Glo luminescence; NOMO-1 AML viability, 72 h; inhibition, % (test concentration not listed); actives 7.5% (n = 37,000); AID 2330, 2010; in the data active = inhibition above about 80%; inconclusive = no clear call, values can overlap the other calls
STK33 inh = STK33 kinase inhibitors, primary screen, biochemical, luminescence, ADP-Glo, MBP substrate | Serine/threonine-protein kinase 33 (Homo sapiens), Q9BYT3 | inhibition, % at 12.5 µM | actives 0.44% (n = 27,000); in the data active = inhibition above about 20%; inconclusive = no clear call, values can overlap the other calls
Target sequence (Q9BYT3 whole entry, looked up): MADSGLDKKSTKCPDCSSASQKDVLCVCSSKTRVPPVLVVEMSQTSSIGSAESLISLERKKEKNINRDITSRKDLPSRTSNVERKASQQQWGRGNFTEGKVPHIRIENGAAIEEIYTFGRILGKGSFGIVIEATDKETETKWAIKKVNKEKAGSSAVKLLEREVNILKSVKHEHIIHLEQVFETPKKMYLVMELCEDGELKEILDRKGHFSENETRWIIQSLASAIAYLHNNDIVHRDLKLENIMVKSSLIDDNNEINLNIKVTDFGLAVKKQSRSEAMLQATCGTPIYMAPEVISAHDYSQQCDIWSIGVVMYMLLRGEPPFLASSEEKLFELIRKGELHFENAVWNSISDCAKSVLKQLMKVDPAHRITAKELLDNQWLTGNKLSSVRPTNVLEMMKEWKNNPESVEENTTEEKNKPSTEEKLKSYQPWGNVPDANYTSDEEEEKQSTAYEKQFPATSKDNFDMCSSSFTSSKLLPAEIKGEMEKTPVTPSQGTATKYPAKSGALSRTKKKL
PD-1 reverse act = activators reversing PD-1 mediated T-cell inhibition, primary screen, luminescence, primary human CD4 T cells, PD-L1 beads. CellTiter-Glo 96 h. AID 2316, 2010. 29,000 tested, under 10 active. activation, % (test concentration not listed); call rule not given here
Of the large screens only hits and unclear results are named; the others gave an inactive call. This excerpt belongs to a sample that is enriched for hits.

COc1cc(OC)nc(NCC(NC(=O)c2ccccc2)C(N)=O)n1 (stereo not given)	none (no result: STK33 inh)
Cc1ccccc1OCC(O)Cn1c2ccccc2c2ccccc21 (stereo not given)	none
Cc1occc1-c1nnc2sc(-c3ccc(-c4ccccc4[N+](=O)[O-])o3)nn12	none
C[C@@H]1CN([C@H](C)CO)C(=O)Cc2cc(NC(=O)Nc3ccccc3)ccc2O[C@H]1CN(C)CC1CCCCC1	NOMO-1 viab inconclusive
COC(=O)C1=C(C)NC(C)=C(C(=O)OC)C1C	none
N#C/C(=C\Nc1ccc(F)c(Cl)c1)S(=O)(=O)Cc1ccco1	none
Cc1n[nH]c(C)c1C(=O)CC1(O)C(=O)Nc2ccc(Br)cc21 (stereo not given)	none (no result: NOMO-1 viab, PD-1 reverse act)
CCOc1ccc(NC(=O)CSc2nc(C)nc3sc4c(c23)CCCC4)cc1	none
CCOc1ccc(C)cc1S(=O)(=O)n1cnc2ccccc21	NOMO-1 viab 127.5
C[C@@H]1CN([C@H](C)CO)C(=O)c2cc(NC(=O)Nc3ccc(C(F)(F)F)cc3)ccc2O[C@H]1CN(C)S(=O)(=O)c1ccccc1	none
CC(C)NC(=O)Nc1cccc2c1O[C@H](CN(C)Cc1ccc(Cl)c(Cl)c1)[C@H](C)CN([C@@H](C)CO)C2=O	none (no result: STK33 inh, PD-1 reverse act)
C[C@@H]1CN([C@@H](C)CO)C(=O)c2cccc(NC(=O)Nc3ccccc3)c2O[C@H]1CN(C)Cc1ccc(Oc2ccccc2)cc1	NOMO-1 viab 113.4 (no result: STK33 inh)
C[C@@H]1CN([C@@H](C)CO)C(=O)c2cccc(NC(=O)NC3CCCCC3)c2O[C@@H]1CN(C)S(=O)(=O)c1ccc(Cl)cc1	none (no result: STK33 inh, PD-1 reverse act)
CCCC1=NN(C(=O)C(C)(C)C)C(=O)C1Cc1c(F)cccc1Cl (stereo not given)	NOMO-1 viab inconclusive (no result: STK33 inh)
Cc1coc(C)c1C(=O)CC1(O)C(=O)N(CCc2ccccc2)c2ccc(Cl)cc21 (stereo not given)	NOMO-1 viab 88 (no result: PD-1 reverse act)
CC(C)(C)c1ccc(C(=O)C(C#N)=C2SCCCS2)cc1	NOMO-1 viab 109 (no result: STK33 inh)
O=C(CSc1ccccn1)Nc1ccc(Cl)cc1	none
C[C@H]1CN([C@@H](C)CO)C(=O)c2cccc(NC(=O)CCCCCC(=O)Nc3ccccc3N)c2O[C@H]1CN(C)S(=O)(=O)c1ccccc1	none (no result: STK33 inh)
CCOC(=O)c1c(NC(=O)c2ccc(C)c(S(=O)(=O)N3CCCCCC3)c2)sc(C)c1C	none
COc1ccc(-c2cc(=O)c3c(OC)cc(OC)cc3o2)cc1	none (no result: PD-1 reverse act)
O=S(=O)(NCC1CCN(Cc2ccc(OCCO)cc2)CC1)c1ccccc1	none (no result: NOMO-1 viab, PD-1 reverse act)
C[C@H](CO)N1C[C@H](C)[C@H](CN(C)Cc2ccc(Oc3ccccc3)cc2)Oc2ccc(NC(=O)Nc3ccc(C(F)(F)F)cc3)cc2C1=O	NOMO-1 viab 113.9
C[C@@H]1CN([C@H](C)CO)C(=O)Cc2cc(NC(=O)Cc3cn(C)c4ccccc34)ccc2O[C@@H]1CN(C)C(=O)Nc1ccc(C(F)(F)F)cc1	none
CC(C)(C#N)NC(=O)C1Cc2ccccc2CN1S(=O)(=O)c1ccc(F)cc1 (stereo not given)	none (no result: PD-1 reverse act)
C[C@H](CO)N1C[C@H](C)[C@H](CN(C)S(=O)(=O)c2ccc(F)cc2)Oc2ccc(NC(=O)Nc3ccc(C(F)(F)F)cc3)cc2CC1=O	NOMO-1 viab 119
CN(C)/C=C/C(=O)c1ccsc1	none (no result: STK33 inh)
COc1ccc(CCNC(=O)C2CCCCC2)cc1OC	none (no result: STK33 inh)
Oc1ccccc1-c1cc(-c2ccc3c(c2)OCO3)cc(-c2ccccc2)n1	none (no result: STK33 inh)
C[C@@H]1CN([C@@H](C)CO)C(=O)c2cc(NC(=O)Nc3cccc4ccccc34)ccc2O[C@@H]1CN(C)Cc1ccc(C(=O)Nc2ccccc2N)cc1	NOMO-1 viab 110.3 (no result: STK33 inh)
CC1CC[C@@]2(OC1)O[C@H]1CC3C4CC=C5C[C@@H](O[C@@H]6O[C@H](CO)[C@@H](O)[C@H](O)[C@H]6O)CC[C@]5(C)C4CC[C@]3(C)[C@@]1(O)[C@@H]2C (stereo not given in full)	none (no result: NOMO-1 viab, PD-1 reverse act)
O=C(NCc1cccnc1)c1cc(-c2ccccn2)nc2c(Cl)cccc12	none (no result: PD-1 reverse act)
C[C@H](CO)N1C[C@H](C)[C@H](CN(C)CC2CCCCC2)Oc2ccc(NS(=O)(=O)c3ccccc3)cc2CC1=O	none (no result: PD-1 reverse act)
CC(C)S(=O)(=O)N1CCN(Cc2ccc(OCCO)cc2)CC1	none (no result: NOMO-1 viab, PD-1 reverse act)
CCOc1ccc(Cl)cc1S(=O)(=O)n1cnc2ccccc21	NOMO-1 viab 114.4 (no result: PD-1 reverse act)
COc1ccc(S(=O)(=O)N(C)C[C@H]2Oc3c(NC(=O)Nc4ccc(C(F)(F)F)cc4)cccc3C(=O)N([C@H](C)CO)C[C@@H]2C)cc1	NOMO-1 viab inconclusive (no result: STK33 inh)
C[C@H](CO)N1C[C@H](C)[C@H](CN(C)Cc2ccc(C(=O)Nc3ccccc3N)cc2)Oc2ccc(NC(=O)Cc3ccccc3)cc2C1=O	NOMO-1 viab 103.6 (no result: STK33 inh)
C[C@@H]1CCCCO[C@@H](CN(C)C(=O)NC2CCCCC2)[C@@H](C)CN([C@H](C)CO)C(=O)c2cc(NC(=O)Nc3ccc(C(F)(F)F)cc3)ccc2O1	NOMO-1 viab 99
O=C(CSc1ncc(-c2ccccc2)nn1)Nc1ccc(I)cc1	none
Cc1ccnc(SCC(=O)c2cccc([N+](=O)[O-])c2)n1	none (no result: PD-1 reverse act)
CC(C)(C)C1CCc2c(sc3nc(-c4cccs4)oc(=O)c23)C1 (stereo not given)	NOMO-1 viab 107.7 (no result: STK33 inh)
C[C@@H]1CN([C@@H](C)CO)C(=O)c2cccc(NC(=O)Nc3ccccc3)c2O[C@@H]1CN(C)Cc1ccc2c(c1)OCO2	none (no result: STK33 inh, PD-1 reverse act)
C(=Nc1ccc2ccccc2c1)Nc1ccc2ccccc2c1	none
C=C1CC[C@@H]2[C@](C)(CO)[C@H](O)CC[C@@]2(C)[C@@H]1C/C=C1/C(=O)OC[C@H]1O	NOMO-1 viab 108
C[C@H]1CN([C@@H](C)CO)C(=O)c2cccc(NC(=O)Nc3ccc(C(F)(F)F)cc3)c2O[C@H]1CN(C)C(=O)Nc1ccc(C(F)(F)F)cc1	none (no result: STK33 inh)
C[C@@H]1CN([C@@H](C)CO)C(=O)Cc2cc(NC(=O)Nc3ccc(C(F)(F)F)cc3)ccc2O[C@@H]1CN(C)S(=O)(=O)c1cccs1	NOMO-1 viab 111
O=C(Nc1ccccc1)c1ccc(S(=O)(=O)c2cccc(S(=O)(=O)N3CCOCC3)c2)cc1	none
C[C@H](CO)N1C[C@H](C)[C@@H](CN(C)CC2CCCCC2)Oc2ccc(NC(=O)Nc3ccc(F)cc3)cc2C1=O	none (no result: STK33 inh)
COc1ccc(S(=O)(=O)N(C)C[C@@H]2Oc3ccc(NC(=O)Nc4ccc(F)cc4)cc3CC(=O)N([C@H](C)CO)C[C@H]2C)cc1	none
C[C@H]1CN([C@@H](C)CO)C(=O)c2cc(NC(=O)CCC(F)(F)F)ccc2O[C@@H]1CN(C)Cc1ccc2c(c1)OCO2	none
Nc1nc(Cl)nc2c1ncn2C1C[C@@H](O)C(CO)O1 (stereo not given in full)	NOMO-1 viab 98
C[C@@H]1CN([C@H](C)CO)C(=O)c2cc(NC(=O)Nc3ccc(F)cc3)ccc2O[C@H]1CN(C)Cc1ccc(Oc2ccccc2)cc1	none
C[C@@H]1CN([C@@H](C)CO)C(=O)c2cccc(NC(=O)Nc3ccc(F)cc3)c2O[C@@H]1CN(C)Cc1ccc(C(F)(F)F)cc1	NOMO-1 viab 88.3 (no result: STK33 inh)
CC(=O)Nc1sc2c(c1SC#N)CCCC2	none (no result: STK33 inh)
Cc1ccc(S(=O)(=O)N(C)C[C@@H]2Oc3c(NC(=O)Nc4ccc(F)cc4)cccc3C(=O)N([C@H](C)CO)C[C@@H]2C)cc1	NOMO-1 viab 82 (no result: STK33 inh, PD-1 reverse act)
COc1cccc(-c2nnc(SCC(=O)Nc3cccc([N+](=O)[O-])c3)n2C)c1	none (no result: PD-1 reverse act)
C[C@H]1CN([C@@H](C)CO)C(=O)Cc2cc(NC(=O)Nc3ccc(C(F)(F)F)cc3)ccc2O[C@H]1CN(C)S(=O)(=O)c1cn(C)cn1	NOMO-1 viab 125

High-throughput results deposited in PubChem BioAssay by Broad Institute.
